Nine compounds from publication PMC5540273 (PLoS ONE, 2017) can be followed below.

Common to all, as to conditions: concentration: 1 μM,replicates: in singlicate; n = 1
For experiment [1], the system named is DYRK1B.
The test system of experiment [2] is DYRK2.
The subject of experiment [3] is EGFR.
Experiment [4] concerns EIF2AK1.
Experiment [5] deals with EPHA1.
Experiment [6] has as its system EPHA2.
In experiment [7] the test system is EPHA3.
Experiment [8] deals with EPHA4.
In experiment [9] the test system is EPHA5.
Experiment [10] relates to EPHA6.
Experiment [11] has as its system EPHA7.
Experiment [12] has as its system EPHA8.
In experiment [13] the test system is EPHB1.
Experiment [14] concerns EPHB2.
Experiment [15] has as its system EPHB3.
Experiment [16] relates to EPHB4.
For experiment [17], the system named is EPHB6.
In experiment [18] the test system is ERBB2.
In experiment [19] the test system is ERBB3.
Experiment [20] deals with ERBB4.
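Also: KINOMEscan kinase panel screen.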

Turning to `COc1cc2c(Nc3ccc(NC(=O)c4ccccc4)cc3)ncnc2cc1OCCCN1CCOCC1` [GSK301329], the “%Inh” value in [1] was found to be 0%; in experiment [2] it was 35%; in experiment [3], 90%; in experiment [4], 4%; in experiment [5] it was 3%; in [6], 4%. Moreover, the “%Inh” value in experiment [7] came out at 0%; in [8] it was 7%; in experiment [9], 0%; in [10], 5%; in experiment [11], 6%; in experiment [12], 12%. The “%Inh” value in experiment [13] is given as 20%; in [14] it was 0%; in [15], 5%; in experiment [16], 2%; in [17], 79%; in experiment [18] it was 72%. Further, the “%Inh” value is on record as 0% in experiment [19] and 85% in experiment [20].
For the compound `NC(=O)c1ccc(-c2cc3ncnc(SCC(=O)O)c3s2)cc1`, the “%Inh” value was found to be 57% in experiment [1]; 47% in experiment [2]; 0% in experiment [3]; 0% in experiment [4]; 0% in experiment [5]; 0% in experiment [6]. Moreover, the “%Inh” value in experiment [7] worked out at 0%; in experiment [8] it was 17%; in [9] it was 0%; in experiment [10], 21%; in [11], 0%; in experiment [12], 0%. Also, the “%Inh” value in experiment [13] was found to be 0%; in [14] it was 0%; in experiment [15] it was 26%; in [16], 1%; in experiment [17] it was 62%; in experiment [18] it was 33%. Also, the figures for the “%Inh” value in experiment [19] and in [20] were 0% and 10%, respectively.
For `CC(C(=O)NC1CCN(c2ccnc(Nc3ccc(F)cc3)n2)C1)c1ccc(Cl)cc1` (stereo not drawn) [GSK1379713], the “%Inh” value worked out at 12% in experiment [1]; 10% in experiment [2]; 28% in experiment [3]; 0% in experiment [4]; 0% in experiment [5]; 14% in experiment [6]. In addition, the “%Inh” value in experiment [7] is reported as 0%; in experiment [8] it was 0%; in experiment [9], 0%; in experiment [10], 0%; in experiment [11], 5%; in [12] it was 14%. The “%Inh” value in experiment [13] is given as 10%; in experiment [14], 0%; in experiment [15], 0%; in experiment [16], 0%; in experiment [17], 0%; in experiment [18], 25%. Also, the “%Inh” value in [19] and in experiment [20] was 0% each time.
Consider `CN1CCN(CCCNc2nccc(-c3c(-c4ccc(F)cc4)nn4cc(C(N)=O)ccc34)n2)CC1` [GW622475], for which the “%Inh” value in [1] is reported as 100%; in experiment [2], 19%; in [3], 38%; in experiment [4] it was 8%; in experiment [5], 51%; in experiment [6], 28%. In addition, the “%Inh” value in experiment [7] was found to be 31%; in experiment [8], 0%; in [9] it was 0%; in experiment [10] it was 21%; in experiment [11] it was 8%; in experiment [12] it was 26%. For the same compound, the “%Inh” value in experiment [13] is 35%; in [14], 26%; in experiment [15] it was 0%; in experiment [16] it was 20%; in experiment [17] it was 44%; in experiment [18], 24%. The “%Inh” value in [19] worked out at 0%; in experiment [20], 63%.
For `O=C1NCCc2[nH]c(-c3ccncc3)cc21`, the “%Inh” value in experiment [1] is recorded as 97.6%; in [2], 97.1%; in experiment [3] it was 0%; in [4], 0%; in experiment [5], 2%; in [6], 0%. The “%Inh” value in [7] was determined as 0%; in [8], 30%; in experiment [9] it was 31%; in [10], 41%; in experiment [11] it was 0%; in [12], 0%. Also, the “%Inh” value came out at 0% in experiment [13]; 12% in experiment [14]; 44% in experiment [15]; 17% in experiment [16]; 8% in [17]; 0% in experiment [18]. For the same compound, the “%Inh” value is 21% in experiment [19] and 0% in experiment [20].
As to `Cc1nnc(-c2ccc3occ(-c4ccc(S(C)=O)cc4)c3n2)o1` (stereo not drawn), the “%Inh” value in experiment [1] is 0%; in experiment [2], 0%; in [3], 0%; in experiment [4] it was 0%; in experiment [5], 0%; in experiment [6], 3%. For the same compound, the “%Inh” value in experiment [7] amounted to 4%; in experiment [8], 23%; in experiment [9], 1%; in experiment [10], 17%; in experiment [11], 0%; in [12], 0%. For the same compound, the “%Inh” value is 0% in experiment [13]; 0% in experiment [14]; 10% in experiment [15]; 12% in [16]; 0% in [17]; 17% in experiment [18]. In addition, the “%Inh” value in experiment [19] and in [20] was 0% each time.
Regarding `O=C(NCC1CC1)c1ccc(-c2cc(C(=O)NC3CC3)ccc2F)cc1` [GW810445], the “%Inh” value in experiment [1] is recorded as 24%; in experiment [2] it was 0%; in experiment [3] it was 15%; in experiment [4] it was 0%; in experiment [5], 0%; in [6] it was 0%. Moreover, the “%Inh” value in experiment [7] worked out at 10%; in experiment [8], 0%; in experiment [9], 0%; in experiment [10], 0%; in experiment [11], 0%; in experiment [12] it was 3%. For the same compound, the “%Inh” value in experiment [13] is given as 4%; in experiment [14], 0%; in experiment [15], 0%; in experiment [16], 0%; in experiment [17] it was 0%; in [18], 11%. Moreover, the “%Inh” value in experiment [19] came out at 0%; in experiment [20], 33%.
Take `Cc1ccn2nc(-c3ccc(F)cc3)c(-c3ccncc3)c2c1.Cl` [GW457859]: the “%Inh” value in [1] came to 10%; in experiment [2], 0%; in experiment [3] it was 49%; in experiment [4], 8%; in experiment [5] it was 2%; in experiment [6], 83%. Further, the “%Inh” value in experiment [7] amounted to 19%; in [8] it was 0%; in experiment [9] it was 0%; in [10], 4%; in experiment [11] it was 0%; in experiment [12], 0%. For the same compound, the “%Inh” value is recorded as 0% in experiment [13]; 0% in [14]; 2% in experiment [15]; 3% in experiment [16]; 8% in experiment [17]; 64% in [18]. The results for the “%Inh” value in experiment [19] and in [20] were 24% and 32%, respectively.
As to `C[C@@H](Oc1cc(-n2cnc3ccc(-c4ccncc4)cc32)sc1C(N)=O)c1ccccc1Cl` [GSK483724], the “%Inh” value was found to be 91.5% in experiment [1]; 48% in experiment [2]; 36% in experiment [3]; 4% in experiment [4]; 17% in [5]; 19% in experiment [6]. Besides, the “%Inh” value in experiment [7] amounted to 0%; in [8], 2%; in experiment [9], 0%; in experiment [10], 16%; in experiment [11] it was 14%; in experiment [12] it was 23%. Further, the “%Inh” value in experiment [13] was found to be 26%; in experiment [14], 0%; in [15] it was 9%; in [16] it was 10%; in experiment [17], 0%; in experiment [18], 14%. The “%Inh” value is reported as 0% in experiment [19] and 41% in experiment [20].
